Pf apPOL inh – Pf-apPOL DNA polymerase inhibition. inhibition, % at 10 µM. AID 1794808. Recombinant Pf-apPOL, molecular beacon fluorescence, 1.5 h. hit rate 0.25% among 210,000
mHTT-CaM PPI inh – mHTT-calmodulin interaction abrogation | P42858 | AlphaScreen His-mHTT/GST-CaM binding, luminescence | inhibition, % at 15 µM | hit rate 3.6% among 190,000 | AID 1671202
Hits are given with their value; 0 = inactive; - = no result shown; ! = not confirmed by another sample. Shown are actives, neighbours in structure and some others; about 3.5% of the full set was active somewhere. No stated cut-off is given here; in the data, active means inhibition above about 50%; inactive means the rest.

SMILES	Pf apPOL inh	mHTT-CaM PPI inh
CCOc1ccc(Sc2cc(C(=O)NCC3CCCO3)c3ccccc3n2)cc1 (stereo not given)	0	0
COc1cc2ccccc2cc1C=CC(=O)c1ccco1	0	0
CCOc1ccc(C(=O)Nc2cccc(Cl)c2Cl)cc1	0	0
COc1ccc(C2CC(C(F)(F)F)n3nc(C(=O)Nc4cccnc4)cc3N2)cc1 (stereo not given)	54.7	0
Cc1cc(NC(=O)c2cccc([N+](=O)[O-])c2)no1	0	0
COc1ccc(NS(=O)(=O)c2ccc3c(c2)CC(C)N3C(C)=O)cc1 (stereo not given)	0	0
COc1ccc(CNC(=O)[C@@H]2CC=C[C@@H]3CCN(Cc4ccc(Cl)c(Cl)c4)C(=O)[C@@H]32)cc1	0	94
Cn1ccc2c(N3CCCCCC3)cc3c(c21)C1CCC3C1 (stereo not given)	0	63.1
Cc1cc(C)nc(NC(=O)CC(C)(C)C)n1	0	0
O=C(CCC1CCCC1)N1CCC(c2ccn3ncc(C(=O)N4CCOCC4)c3c2)CC1	0	0
CC1(C)CC2CC(C)(CN2c2ccc(N3C(=O)CCCC3=O)cc2[N+](=O)[O-])C1 (stereo not given)	0	0
CC(C(=O)Nc1nc2c(s1)CCCC2)n1nc(-c2ccc(F)cc2)ccc1=O (stereo not given)	0	88
O=C(C1CC1)N1CCN(c2cc(Oc3ccccc3Cl)ncn2)CC1	0	0
c1ccc(Cn2cnnc2C2CCCN(Cc3ccncc3)C2)cc1 (stereo not given)	0	0
CC(=O)Nc1c2c(nn1-c1cccc(C)c1C)CSC2	0	0
Cc1ccccc1CNC(=O)C1(C)CCCN(S(=O)(=O)c2ccccc2Cl)C1 (stereo not given)	0	0
O=C1CSC(c2cn(-c3ccccc3)nc2-c2ccccc2)N1Cc1cccnc1 (stereo not given)	0	0
Cc1nc2c(oc3nc(-c4ccoc4)c4c(c32)CC(C)(C)OC4)c(-c2ccccc2)c1C(=O)O	0	74.0!
O=C(Nc1cccc2cccnc12)c1ccc(-n2ccnc2)nn1	0	61
CCOc1cc(/C=C2\C(=O)ON=C2C)ccc1OCc1ccccc1	0	0
COc1ccc2oc(=Nc3ccc(Cl)cc3Cl)c(C(N)=O)cc2c1	0	0
COc1ccc(C=C2Oc3c(ccc(O)c3CN3CCCC(C)C3)C2=O)c(OC)c1OC (stereo not given)	0	0
NS(=O)(=O)c1ccc2nc(NC(=O)CCSc3ccc(F)cc3)sc2c1	0	0
O=C(Nc1nccn(-c2ccc(F)c(F)c2)c1=O)c1ccncc1	0	0
c1ccc(CNc2ccc3cn[nH]c3c2)cc1	0	81.8
SMILES	Pf apPOL inh	mHTT-CaM PPI inh
O=C(O)CCCc1nc2ccccc2[nH]1	0	0
O=C(O)c1cc([N+](=O)[O-])ccc1NC1CCCCC1	0	0
COc1ccc(/C=C2\SC(=N)N(c3ccc(C)c(C)c3)C2=O)cc1	0	0
C(=C\c1ccco1)/c1nc2ccccc2[nH]1	0	0
O=C(Nc1ccc(Cl)cc1)c1cc(S(=O)(=O)NC2CCCCCC2)ccc1F	78	0
Cc1sc(-c2ccn[nH]2)cc1NC(=O)C1CCCCC1	0	0
O=C(Nc1nc2c(s1)CN(C(=O)Cn1c(=O)oc3ccccc31)CC2)C1CCCO1 (stereo not given)	0	0
CCC(C)OC(=O)C1=C(C)NC2=C(C(=O)C(C(=O)OC)C(C)C2)C1c1ccc(C)c([N+](=O)[O-])c1 (stereo not given)	0	0
O=C(CSc1ncccn1)Nc1nccs1	0	0
Cc1ccccc1CNc1ccc2cn[nH]c2c1	0	62.0
Fc1ccccc1CN1CCc2nc(N3CCOCC3)ncc2C1	0	0
COc1ccc2[nH]cc(CCNC(=O)c3ccc(Cl)cc3)c2c1	0	0
Cc1ccc(-n2c(SCc3ccc(F)cc3)nc3c(c2=O)SCC3)cc1	0	0
CCOCCCNC(=O)CN1C(=O)/C(=C/c2ccccc2C)Sc2ccccc21	74	0
COc1cccc(NC(=O)N2CCCc3ccccc32)c1	0	-
CCCN1C(=O)C(=O)c2cc(Br)ccc21	0	0
O=C(Nc1nc(-c2ccccc2)cs1)c1ccccc1	0	0
O=C1C(Nc2ccccc2)=C(N2CCCCC2)C(=O)c2ccccc21	0	0
CSc1nnc2c(n1)OC(c1cccc(Br)c1)N(C(C)=O)c1ccccc1-2 (stereo not given)	0	0
OCc1cn(-c2ccccc2)nc1-c1cccnc1	0	0
COc1ccc(-c2csc(/C(C#N)=C/c3ccco3)n2)cc1	0	0
Cc1ccc(C(Nc2cccc(C)n2)c2ccc3cccnc3c2O)cc1 (stereo not given)	0	98.0
O=C1C(=O)N(CCN2CCOCC2)C(c2cccs2)C1=C(O)c1ccc(Cl)cc1 (stereo not given)	0	0
Oc1cc2c(cc1C(c1ccc3c(c1)OCO3)N1CCOCC1)OCO2 (stereo not given)	-	94
CCn1cc(Cl)c(C(=O)N2CCc3nc4cc[nH]n4c(=O)c3C2)n1	0	0
SMILES	Pf apPOL inh	mHTT-CaM PPI inh
CC(=O)Nc1nc2ccc(Br)cc2s1	0	0
COC(=O)c1ccc(NC(=O)N2CC(C)Oc3ccc(Cl)cc32)cc1 (stereo not given)	0	0
COc1ccc(C(=O)ON=C2C(C)=CC(=O)C=C2C)cc1	0	55
Cc1ccc(C(=O)N2CCN(c3nc(CN4CCCCC4)cs3)CC2)cc1C	0	0
O=C(NCC1CCCCC1)C1c2ccccc2CCN1C(=O)C1CC1 (stereo not given)	0	0
CCCN(CCC)C(=O)CSc1nc2n[nH]c(C)c2c(=N)n1-c1ccc(OCC)cc1	0	0
C#CC[n+]1c(N)sc2cc(OC)ccc21	0	0
O=C(Nc1nc2c(s1)CCCC2)c1coc(NC(=O)c2cccs2)n1	0	0
Cc1ccnc(N2CCCC(C(=O)Nc3ccc(Cl)cc3)C2)n1 (stereo not given)	0	0
O=C(c1ccccc1)N1CCC(CCNS(=O)(=O)c2ccc3c(c2)CCCC3)CC1	0	60.2
Cc1ccccc1NC(=O)Cc1nc(-c2ccccc2)n[nH]1	0	0
CC(=O)Nc1cc(C(=O)NC2CCCC2)c2ccc(C)nc2c1	0	100
COCCN=C1Nc2ccccc2NC12CCCN(C(=O)Cc1ccccc1F)C2 (stereo not given)	0	100
Fc1cccc(CN2CCc3nc(Nc4ccc5c(c4)OCCO5)ncc3C2)c1	0	0
CCC1=NN(C(=O)COc2ccccc2C)C(O)(C(F)(F)F)C1 (stereo not given)	0	0
COc1ccc(OC)c(CNC(=O)CC2CCN(C(=O)C3CCCCC3)CC2)c1	0	0
CCn1c(=O)[nH]c2ccc(Br)cc2c1=O	0	0
O=c1/c(=C/c2cccc(Cl)c2)sc2nnc(-c3ccccc3)n12	0	0
O=C(CCC(=O)N1CC2CCCN2c2ccccc21)NCc1ccc2c(c1)OCO2 (stereo not given)	0	0
O=[N+]([O-])c1cc([N+](=O)[O-])c2cccnc2c1Nc1ccc(O)cc1	0	75
Cn1cc2c3c(cccc31)CN(C(=O)Cc1cccc(F)c1)CC2	0	53
CC1(C(=O)NCc2ccc(F)cc2)CCCN(S(=O)(=O)c2ccc3c(c2)CCCC3)C1 (stereo not given)	0	64.9
CC(=O)c1ccc(NS(=O)(=O)c2ccc(Oc3ccc([N+](=O)[O-])cc3)cc2)cc1	0	0
O=C1OC(c2cc(Cl)ccc2Cl)=N/C1=C\c1ccccc1	0	0
O=C(Cc1ccc(F)cc1)Nc1nnc(C2=COCCO2)o1	0	51.1

Source: PubChem BioAssay
